DT40 TDP1 no CPT: qHTS for Inhibitors of human tyrosyl-DNA phosphodiesterase 1 (TDP1): qHTS in cells in absence of CPT | DT40 Tdp1-/- hTDP1 cells, no CPT, ATP luminescence, 48 h | 420,000 tested, 15% active | Potency, µM (highest dose often 46.2 µM), for inactives: top-dose activity change, negative = growth inhibition, most hits filed as inhibitors; also: potency is read from the fitted curve at half-maximal effect; nearly all actives have a fitted effect of over 55% in size
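Chicken DT40 Tdp1-/- cells complemented with human TDP1, screened without camptothecin (DMSO vehicle only), 400 cells/well. Compounds pin-transferred, cells incubated at 37 °C for at least 48 hr. Growth read as ATP-dependent luminescence (CellTiter-Glo, 30 min at RT).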
ELG1 DNA repair: ELG1-dependent DNA repair inhibition. HEK293T ELG1-luciferase reporter, luminescence, 16 h; DNA damage induced by 5-fluorouridine. 330,000 tested, 2.3% active. Potency, µM (highest dose often 46.1 µM), for the others: top-dose activity change, negative = inhibition, usual class: inhibitors; also: potency is read from the fitted curve at half-maximal effect; nearly all actives have a fitted effect of over 55% in size
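Cells (2,000 per well) received 5-fluorouridine plus test compound or DMSO and were incubated 16 hr at 37 °C, 5% CO2. Luciferase activity was read by luminescence 30 min after ONE-Glo addition; signal suppression marked inhibition of damage-induced ELG1 function.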
IL-1B inflam inh: inhibitors of inflammasome signaling (IL-1 beta secretion). THP-1 LPS/ATP IL-1B secretion, AlphaLISA, 16 h; hits give low values. activity change, % at 57.5 µM. 360,000 tested, 4.7% active; in the data active = activity change below about -50%; inconclusive = mostly about -30% to -49%
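THP-1 cells pretreated 1 hr with compounds (up to 57.5 uM final), then stimulated with LPS (250 ng/mL final) plus ATP (1.25 mM final); secreted IL-1B measured by AlphaLISA after 16 hr, decreased signal indicating inhibition.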
DT40 TDP1 CPT: growth inhibition of DT40 Tdp1-/-;hTDP1 cells with camptothecin (screen for TDP1 inhibitors) | chicken DT40 Tdp1-/-;hTDP1 cells + 20 nM CPT, ATP luminescence, 48 h | Potency, µM (doses to about 46.2 µM), for inactives: at the highest dose activity change, negative = growth inhibition, hits mostly inhibitors | 420,000 tested, 12% active | AID 686979; also: potency is read from the fitted curve at half-maximal effect; nearly all actives have a fitted effect of over 55% in size
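Chicken DT40 Tdp1-/- cells complemented with human TDP1, 400 cells/well, exposed to compounds plus 20 nM camptothecin for at least 48 h at 37 C; viability read as ATP content by CellTiter-Glo luminescence.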
Gal4-VP16 FLuc: Gal4-VP16 reporter inhibition counter-screen; 310,000 tested, 3.5% active; Drosophila S2 Gal4-VP16 UAS-luciferase, luminescence, 20 h; Potency, µM (titrated, usually from 53.6 µM), for inactives: top-dose activity, negative = inhibition, usual class: inhibitors;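 also: Gal4-VP16 expression switched on by copper sulfate through the metallothionein promoter; potency is read from the fitted curve at half-maximal effect; nearly all actives have a fitted effect of over 50% in size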
RORg inh: blocks mouse ROR gamma transcriptional activity. P51450. Drosophila S2 Gal4-RORgamma UAS-luciferase reporter, 20 h. Potency, µM (highest dose often 53.6 µM), for inactives: top-dose activity change, negative = inhibition, hits mostly inhibitors. 310,000 tested, 5.4% active. AID 2551; also: potency is read from the fitted curve at half-maximal effect; nearly all actives have a fitted effect of over 60% in size
Target sequence (P51450 whole entry, looked up, the tested form may be a part): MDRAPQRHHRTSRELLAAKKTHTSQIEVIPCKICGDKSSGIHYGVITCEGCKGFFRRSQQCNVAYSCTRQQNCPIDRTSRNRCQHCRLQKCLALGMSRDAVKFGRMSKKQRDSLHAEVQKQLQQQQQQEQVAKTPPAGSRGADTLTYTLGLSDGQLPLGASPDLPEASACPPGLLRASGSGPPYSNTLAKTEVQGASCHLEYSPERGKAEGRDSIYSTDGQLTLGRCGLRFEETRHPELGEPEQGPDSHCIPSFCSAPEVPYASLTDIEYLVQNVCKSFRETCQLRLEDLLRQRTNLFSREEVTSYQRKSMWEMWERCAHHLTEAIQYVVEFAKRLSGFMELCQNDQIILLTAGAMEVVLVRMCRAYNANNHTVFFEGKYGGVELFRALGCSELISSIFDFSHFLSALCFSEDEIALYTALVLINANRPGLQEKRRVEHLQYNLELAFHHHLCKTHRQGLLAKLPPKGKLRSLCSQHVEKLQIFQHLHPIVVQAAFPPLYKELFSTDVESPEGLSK
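Read-out: Photinus luciferase luminescence; inhibitors lower reporter signal. Insect Schneider cells with Gal4-ROR gamma fusion under metallothionein promoter, UAS reporter; 700 uM final copper sulfate induction, 20 hr, ambient temperature.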
* hit, by the source's call; ? = inconclusive; . = no result shown; [ ] = remark or other dose. Shown are actives, neighbours in structure and some others; about 21% of the full set was active somewhere. Unless noted, calls follow the shape of the dose curve; as a rule, active = well fitted curve in the direction sought with a large enough effect; inconclusive = small, poorly fitted or top-dose-only effect, or another doubt; inactive = no such curve, though single readings can be large; an effect the other way counts as inactive or inconclusive. % is scaled to controls: 0 for no effect and ±100 for the full control effect.

SMILES | DT40 TDP1 no CPT | ELG1 DNA repair | IL-1B inflam inh | DT40 TDP1 CPT | Gal4-VP16 FLuc | RORg inh
CCC(=O)N1CCN(c2ccc(Cl)cc2NC(=O)c2ccc3c(c2)OCCO3)CC1 | ? | . | -12 | 16µM* | 6% | 14%
O=S(=O)(c1ccccc1)N(CC(O)Cn1c2ccccc2c2ccccc21)c1ccccc1 (stereo unspecified) | ? | ? | -53* | ? | -18% | 15%
Cc1oc(-c2cccc(Cl)c2)nc1CN1CCCC(C(=O)N2CCN(c3ccc(F)cc3)CC2)C1 (stereo unspecified) | 9.2µM* | . | . | 7.3µM* | . | .
COc1ccc(-c2noc(C3CC(=O)N(c4cc(C)cc(C)c4)C3)n2)cc1 (stereo unspecified) | 0% | . | . | 2% | . | .
CCOC(=O)c1c(C)oc2ccc(O)c(CN3CCCCC3)c12 | -29% | -11% | -69* | ? | 4% | -3%
O=C(CCS(=O)(=O)c1ccccc1)N(CCCN1CCOCC1)c1nc2ccc(F)cc2s1 | 3.7µM* | ? | -82* | 2.6µM* | . | .
O=C(NC(=S)Nc1ccc(N2CCOCC2)c(Cl)c1)c1cncc(Br)c1 | -34% | ? | 14 | -3% | 0.56µM* | 1µM*
CN(c1ccccc1)c1ncnc2c1ncn2C | -8% | . | -10 | -23% | . | .
Cc1ccc(S(=O)(=O)N2CCC(C(=O)OCC(=O)N(Cc3ccccc3)C(C)C)CC2)cc1C | ? | . | 44 | -4% | . | .
CCOC(=O)c1c(S(=O)(=O)N2CCCC(C(=O)N3CCN(c4cc(C)ccc4C)CC3)C2)c(C)n(C)c1C (stereo unspecified) | 9.2µM* | . | . | 8.2µM* | . | .
COc1cc(-c2nc3c4ccccc4nc(=S)n3[nH]2)cc(OC)c1OC | ? | 1% | 22 | ? | 1.4µM* | 1.4µM*
CCc1cc(CNC(=O)C2CCC(=O)N(CCc3cccc(F)c3)C2)on1 (stereo unspecified) | -1% | 12% | 2 | -11% | . | .
COc1ccc(CCn2c(C)cc(C(=O)COC(=O)c3cnccn3)c2C)cc1 | 12% | 0% | -10 | -5% | -14% | -3%
COc1cc(-c2cccc(Cl)c2)cc2c1OCCN(C(=O)CCn1ccc(C)n1)C2 | ? | . | . | 1%[9.04 µM] | . | .
COc1ccc(C(=O)NC(=C(Cl)Cl)S(=O)(=O)c2ccc(C)cc2)cc1 | ? | 0% | -95* | ? | ? | ?
O=C(NCCCO)c1cc([N+](=O)[O-])cc2c1C=Cc1ccccc1O2 | ? | -3% | -7 | ? | -13%[10 µM] | -1%
COc1cc(C(=O)NCC(c2cccnc2)N2CCc3ccccc32)cc(OC)c1OC (stereo unspecified) | 21µM* | . | . | ? | . | .
Cc1ccc(-n2[nH]c(C)c(C=Nc3ccc(C)cn3)c2=O)cc1 | 16µM* | -2% | 20 | 9.2µM* | -7% | ?
O=C1Nc2ccccc2O/C1=C\c1ccccc1Br | -10% | 11% | 6 | 0% | -14% | -29%
CCOc1ccccc1N(CC(=O)Nc1ccccc1Br)S(=O)(=O)c1ccccc1 | ? | . | 1 | ? | . | .
O=C(c1cc(-c2ccccc2)on1)N1CCN(Cc2ccc3c(c2)OCO3)CC1 | -24% | -30% | 0 | -25% | 8% | -11%
CCc1nnc2c3ccccc3nc(Nc3ccc(C(C)=O)cc3)n12 | 7.3µM* | . | . | ? | . | .
COc1ccccc1NC(=O)COC(=O)c1cc([N+](=O)[O-])ccc1N1CCCC1 | ? | ? | 1 | ? | . | .
COc1cc2c(cc1OC)C1O[C@](CCCCN3C(=O)c4ccccc4C3=O)(C2)Oc2c1c(=O)oc1ccc(F)cc21 | . | . | . | . | 0%[10 µM] | -7%[10 µM]
CC(C)Oc1ccc2ccccc2c1CNC[C@H]1O[C@@H](n2ccc(N)nc2=O)[C@H](O)[C@@H]1O | -21% | . | 18 | 1% | . | .
SMILES | DT40 TDP1 no CPT | ELG1 DNA repair | IL-1B inflam inh | DT40 TDP1 CPT | Gal4-VP16 FLuc | RORg inh
O=C(CN1CCN(S(=O)(=O)c2cccc(Cl)c2)CC1)NCC1(N2CCOCC2)CCCCC1 | ? | -15% | -20 | ? | . | .
COc1ccc(-c2cc(C)no2)cc1S(=O)(=O)N(C)c1cccc(C)c1 | ? | -2% | -14 | -11% | 2% | -1%
Cc1ccc(C)c(OCC(O)CN2CCc3ccccc3C2)c1C (stereo unspecified) | 3.7µM* | ? | 0 | 6.5µM* | 2% | 9%
COc1ccc(S(=O)(=O)N2CCc3ccccc32)cc1[N+](=O)[O-] | ? | 6.5µM* | -2 | 23µM* | 6% | 13%
Cc1noc(/C=C/c2ccco2)c1S(=O)(=O)N1CCC(C(=O)Nc2ccc(F)c(Cl)c2)CC1 | 4.6µM* | . | . | 5.2µM* | . | .
Cc1cc(C(=O)COc2ccccc2C(N)=O)c(C)n1C1CC1 | ? | 5% | -6 | ? | 9% | 3%
COc1ccc2[nH]c(C)cc2c1 | 4% | . | . | 1% | . | .
Cc1cc(C)c2c(=O)cc(C(=O)Nc3ccc(S(=O)(=O)Nc4onc(C)c4C)cc3)oc2c1 | -15% | . | . | -10% | . | .
COc1ccc(C(=O)CSc2nc3nn(-c4ccccc4)c(=O)c-3c3n2CCCCC3)c(OC)c1 | ? | . | -18 | ? | . | .
CC(C)(C)c1ccc(C(=O)Nc2cccc(-n3cnnn3)c2)cc1 | 2.6µM* | ? | -14 | ? | -15% | 5%
O=C(NCC(c1ccco1)N1CCN(c2ccccc2)CC1)C(=O)NC1CCCC1 (stereo unspecified) | ? | -8% | 4 | ? | . | .
CCNC(=O)C1(C)CCN(C(=O)c2ccc(OC(F)F)cc2)C1 (stereo unspecified) | -14% | . | 9 | -20% | . | .
CC(=O)Nc1ccc(-c2ccnc3c2CC(C)(C(=O)NCc2ccc(N4CCN(C)CC4)cc2)O3)cc1 (stereo unspecified) | ? | . | -20 | -20% | . | .
CCCc1c(C)nn(C(=O)/C(C#N)=N/Nc2ccccc2[N+](=O)[O-])c1C | -21% | -3% | 1 | -5% | 1% | -30%
CC(C)c1ccc2nc(N)sc2c1 | 26µM* | ? | 2 | 20% | ? | 14%
O=C(CSc1nc(-c2ccc(Cl)cc2)cs1)Nc1cccc([N+](=O)[O-])c1 | 16µM* | -18% | -12 | ? | ? | 17%
CCc1c(C)nc2ncnn2c1N1CCCC(C(=O)NCc2cccs2)C1 (stereo unspecified) | 13µM* | -15% | 36 | ? | ? | -23%
O=C(c1cc(-c2ccc(Cl)cc2)n(-c2ccc(Cl)c(Cl)c2)n1)N1CCOCC1 | ? | ? | ? | ? | ? | 2.2µM*
